From PubChem BioAssay come the findings set out here.

Molecules are shown by their SMILES. The source made the active and inactive calls.

Assay [1] can be described thus: small molecules captured by biotinylated probe aFSTL3 – biochemical, small-molecule microarray, fluorescence 635/667, stem cell growth factor project, primary screen (AID 1064).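 Further: measures binding of the biotinylated anti-FSTL3 antibody to printed compounds.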 The conditions noted are these: higher = more signal.
The nature of assay [2]: binders from COS7 lysate, DM2A8 probe, primary screen, torsin A project, cell lysate, small-molecule microarray, fluorescence 635/667 (AID 1065). As to conditions: higher = more signal, COS7 lysate expressing mutant human TOR1A.
Assay [3] can be described thus: small molecules captured by biotinylated probe aFGF2 – biochemical, small-molecule microarray, fluorescence 635/667, stem cell growth factor project, primary screen (AID 1067).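 Further: measures binding of biotinylated aFGF2 protein to printed compounds on slides; z-score merges feature fluorescence and signal-to-noise across triplicate slides.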 As to conditions: higher = more signal.
A short description of assay [4]: small molecules captured by biotinylated probe aFGF10 – biochemical, small-molecule microarray, fluorescence 635/667, stem cell growth factor project, primary screen (AID 1071).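 Further: score merges 667 nm spot intensity and signal to noise from triplicate slides.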 As to conditions: higher = more signal.
For assay [5], the target named is Neurogenic locus notch homolog protein 2 (Homo sapiens) (UniProt Q04721). The assay can be described thus: small molecules binding Notch2 protein – biochemical, small-molecule microarray, 635 nm fluorescence, stem cell growth factors, primary screen (AID 1073). The conditions noted are these: higher = more signal.
For assay [6], the target named is Pro-neuregulin-1, membrane-bound isoform (Homo sapiens) (UniProt Q02297). The assay can be described thus: small molecules binding neuregulin-1 protein – biochemical, small-molecule microarray, fluorescence 635/667, psychiatric disease protein project, primary screen (AID 1075).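 Further: score combines 667 nm spot fluorescence with signal to noise.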 The conditions noted are these: NRG1 binding, 635 nm fluorescence, higher = more signal.

Assay [7] deals with Neuregulin-1 EGF-like domain. The assay can be described thus: small molecules binding NRG1 EGF domain – biochemical, small-molecule microarray, 635 nm fluorescence, primary screen (AID 1081).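 Further: binding of the protein to compounds printed on small-molecule microarray slides.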 The conditions noted are these: higher = more signal.
Assay [8] can be described thus: FRG1 expression reporter modulators in myotubes – cell-based, C2C12 myotubes, firefly/Renilla luciferase, luminescence, FRG1 inhibition for FSHD, primary screen (AID 1084). As to conditions: FRG1 promoter luciferase, higher = more signal, called active from +8 up or from −8 down.
A short description of assay [9]: small molecules captured by biotinylated probe aFST – biochemical, small-molecule microarray, fluorescence 635/667, stem cell growth factor project, primary screen (AID 1086).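 Further: score merges 667 nm fluorescence with signal-to-noise of each printed compound spot.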 The conditions noted are these: higher = more signal.
Assay [10] can be described thus: binders of probe aHhip on microarray, primary screen, stem cell growth factor project, biochemical, small-molecule microarray, fluorescence 635/667 (AID 1087).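 Further: score merges spot fluorescence at 667nm with spot signal to noise ratio.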 The conditions noted are these: higher = more signal.
Assay [11] relates to PRMT1 (protein arginine N-methyltransferase 1). The assay can be described thus: small molecules binding arginine methyltransferase PRMT1 – biochemical, small-molecule microarray, 635 nm fluorescence, primary screen (AID 1088).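 Further: binding of Prmt1 protein to compounds spotted on small-molecule microarray slides.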 The conditions noted are these: higher = more signal.
Assay [12] can be described thus: growth effects on S. cerevisiae YJM789 – YJM789 clinical isolate, OD600, 24 h, basal, primary screen (AID 1089).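 Further: growth of clinical yeast isolate S. cerevisiae YJM 789 seeded 1000 cells per well; test concentration not given here.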 The conditions noted are these: higher = more signal, called active from +8 up or from −8 down.
The nature of assay [13]: S. pombe growth modifiers, basal conditions – strain 972, OD600, 24 h, no modulator, primary screen (AID 1090).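 Further: basal condition with compound alone and no growth modifier present; test concentration not given here.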 As to conditions: S. pombe 972 growth, higher = more signal, called active from +8 up or from −8 down.
Assay [14] can be described thus: budding yeast growth modifiers under rapamycin – strain BY4716, OD600, 96 h, primary screen (AID 1091). Further: test concentration not given here. As to conditions: S. cerevisiae BY4716 + rapamycin, higher = more signal, called active from +8 up or from −8 down.
Assay [15] has as its target Torsin-1A-interacting protein 2 (Homo sapiens) (UniProt Q8NFQ8). The assay can be described thus: small molecules binding lysate-expressed LULL1 – cell lysate, human LULL1 lysate, 635/667 nm fluorescence, primary screen (AID 1092).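 Further: probe is lysate of COS7 cells overexpressing human LULL1; score merges per-feature 667 nm fluorescence with signal-to-noise.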 The conditions noted are these: small-molecule microarray, hLULL1 lysate binding, 635 nm fluorescence; higher = more signal.
A short description of assay [16]: optical density change of DRC41 E. coli – strain DRC41, OD650, 24 h, E. coli filamentation project, primary screen (AID 1093).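 Further: MC1000 strain lacking acrAB efflux and sulA so SOS filamentation is blocked; test concentration not given here.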 The conditions noted are these: E. coli DRC41 growth, higher = more signal, called active from +8 up or from −8 down.
A short description of assay [17]: probe aLefty2 binding to arrayed compounds – biochemical, biotinylated probe, 635/667 nm fluorescence, primary screen (AID 1094).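 Further: score merges spot fluorescence near 667 nm with spot signal-to-noise ratio.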 As to conditions: small-molecule microarray, higher = more signal.
Assay [18] has as its system Noggin (protein binding on small-molecule microarray). The assay can be described thus: small molecules binding Noggin protein – biochemical, 635/667 nm fluorescence, primary screen (AID 1095).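 Further: score merges 667 nm feature fluorescence with signal to noise over triplicate slides.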 The conditions noted are these: 635 nm fluorescence, higher = more signal.
The target in assay [19] is Neurogenic locus notch homolog protein 3 (Homo sapiens) (UniProt Q9UM47). The assay can be described thus: small molecules binding NOTCH3 protein – biochemical, 635/667 nm fluorescence, primary screen (AID 1096). As to conditions: small-molecule microarray, 635 nm fluorescence, higher = more signal.
The nature of assay [20]: probe aEGFR binding to arrayed compounds – biochemical, biotinylated probe, 635/667 nm fluorescence, primary screen (AID 1097).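 Further: probe is a biotinylated anti-EGFR antibody binding compounds printed on slides; score combines fluorescence near 667 nm and signal to noise of each spot.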 The conditions noted are these: small-molecule microarray, higher = more signal.

Chain of Pro-neuregulin-1, membrane-bound isoform (Homo sapiens) (Q02297 whole entry, looked up, canonical isoform): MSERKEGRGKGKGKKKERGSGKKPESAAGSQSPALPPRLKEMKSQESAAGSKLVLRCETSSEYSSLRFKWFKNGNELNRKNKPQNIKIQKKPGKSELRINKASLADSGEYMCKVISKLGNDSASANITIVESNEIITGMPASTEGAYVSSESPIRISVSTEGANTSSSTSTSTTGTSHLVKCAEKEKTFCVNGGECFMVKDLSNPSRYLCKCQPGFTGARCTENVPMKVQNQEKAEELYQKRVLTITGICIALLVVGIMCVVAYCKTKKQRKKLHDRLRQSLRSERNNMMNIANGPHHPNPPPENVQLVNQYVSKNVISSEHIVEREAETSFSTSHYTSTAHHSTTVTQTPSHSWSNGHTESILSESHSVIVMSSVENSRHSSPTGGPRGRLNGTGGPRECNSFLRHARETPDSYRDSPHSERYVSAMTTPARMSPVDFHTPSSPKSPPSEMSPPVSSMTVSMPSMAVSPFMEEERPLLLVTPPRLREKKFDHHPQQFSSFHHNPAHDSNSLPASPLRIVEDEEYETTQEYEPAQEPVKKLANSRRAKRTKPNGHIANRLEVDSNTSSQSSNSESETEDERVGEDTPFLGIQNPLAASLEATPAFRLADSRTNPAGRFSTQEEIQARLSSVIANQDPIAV
Chain of Neurogenic locus notch homolog protein 2 (Homo sapiens) (Q04721 whole entry, looked up, canonical isoform): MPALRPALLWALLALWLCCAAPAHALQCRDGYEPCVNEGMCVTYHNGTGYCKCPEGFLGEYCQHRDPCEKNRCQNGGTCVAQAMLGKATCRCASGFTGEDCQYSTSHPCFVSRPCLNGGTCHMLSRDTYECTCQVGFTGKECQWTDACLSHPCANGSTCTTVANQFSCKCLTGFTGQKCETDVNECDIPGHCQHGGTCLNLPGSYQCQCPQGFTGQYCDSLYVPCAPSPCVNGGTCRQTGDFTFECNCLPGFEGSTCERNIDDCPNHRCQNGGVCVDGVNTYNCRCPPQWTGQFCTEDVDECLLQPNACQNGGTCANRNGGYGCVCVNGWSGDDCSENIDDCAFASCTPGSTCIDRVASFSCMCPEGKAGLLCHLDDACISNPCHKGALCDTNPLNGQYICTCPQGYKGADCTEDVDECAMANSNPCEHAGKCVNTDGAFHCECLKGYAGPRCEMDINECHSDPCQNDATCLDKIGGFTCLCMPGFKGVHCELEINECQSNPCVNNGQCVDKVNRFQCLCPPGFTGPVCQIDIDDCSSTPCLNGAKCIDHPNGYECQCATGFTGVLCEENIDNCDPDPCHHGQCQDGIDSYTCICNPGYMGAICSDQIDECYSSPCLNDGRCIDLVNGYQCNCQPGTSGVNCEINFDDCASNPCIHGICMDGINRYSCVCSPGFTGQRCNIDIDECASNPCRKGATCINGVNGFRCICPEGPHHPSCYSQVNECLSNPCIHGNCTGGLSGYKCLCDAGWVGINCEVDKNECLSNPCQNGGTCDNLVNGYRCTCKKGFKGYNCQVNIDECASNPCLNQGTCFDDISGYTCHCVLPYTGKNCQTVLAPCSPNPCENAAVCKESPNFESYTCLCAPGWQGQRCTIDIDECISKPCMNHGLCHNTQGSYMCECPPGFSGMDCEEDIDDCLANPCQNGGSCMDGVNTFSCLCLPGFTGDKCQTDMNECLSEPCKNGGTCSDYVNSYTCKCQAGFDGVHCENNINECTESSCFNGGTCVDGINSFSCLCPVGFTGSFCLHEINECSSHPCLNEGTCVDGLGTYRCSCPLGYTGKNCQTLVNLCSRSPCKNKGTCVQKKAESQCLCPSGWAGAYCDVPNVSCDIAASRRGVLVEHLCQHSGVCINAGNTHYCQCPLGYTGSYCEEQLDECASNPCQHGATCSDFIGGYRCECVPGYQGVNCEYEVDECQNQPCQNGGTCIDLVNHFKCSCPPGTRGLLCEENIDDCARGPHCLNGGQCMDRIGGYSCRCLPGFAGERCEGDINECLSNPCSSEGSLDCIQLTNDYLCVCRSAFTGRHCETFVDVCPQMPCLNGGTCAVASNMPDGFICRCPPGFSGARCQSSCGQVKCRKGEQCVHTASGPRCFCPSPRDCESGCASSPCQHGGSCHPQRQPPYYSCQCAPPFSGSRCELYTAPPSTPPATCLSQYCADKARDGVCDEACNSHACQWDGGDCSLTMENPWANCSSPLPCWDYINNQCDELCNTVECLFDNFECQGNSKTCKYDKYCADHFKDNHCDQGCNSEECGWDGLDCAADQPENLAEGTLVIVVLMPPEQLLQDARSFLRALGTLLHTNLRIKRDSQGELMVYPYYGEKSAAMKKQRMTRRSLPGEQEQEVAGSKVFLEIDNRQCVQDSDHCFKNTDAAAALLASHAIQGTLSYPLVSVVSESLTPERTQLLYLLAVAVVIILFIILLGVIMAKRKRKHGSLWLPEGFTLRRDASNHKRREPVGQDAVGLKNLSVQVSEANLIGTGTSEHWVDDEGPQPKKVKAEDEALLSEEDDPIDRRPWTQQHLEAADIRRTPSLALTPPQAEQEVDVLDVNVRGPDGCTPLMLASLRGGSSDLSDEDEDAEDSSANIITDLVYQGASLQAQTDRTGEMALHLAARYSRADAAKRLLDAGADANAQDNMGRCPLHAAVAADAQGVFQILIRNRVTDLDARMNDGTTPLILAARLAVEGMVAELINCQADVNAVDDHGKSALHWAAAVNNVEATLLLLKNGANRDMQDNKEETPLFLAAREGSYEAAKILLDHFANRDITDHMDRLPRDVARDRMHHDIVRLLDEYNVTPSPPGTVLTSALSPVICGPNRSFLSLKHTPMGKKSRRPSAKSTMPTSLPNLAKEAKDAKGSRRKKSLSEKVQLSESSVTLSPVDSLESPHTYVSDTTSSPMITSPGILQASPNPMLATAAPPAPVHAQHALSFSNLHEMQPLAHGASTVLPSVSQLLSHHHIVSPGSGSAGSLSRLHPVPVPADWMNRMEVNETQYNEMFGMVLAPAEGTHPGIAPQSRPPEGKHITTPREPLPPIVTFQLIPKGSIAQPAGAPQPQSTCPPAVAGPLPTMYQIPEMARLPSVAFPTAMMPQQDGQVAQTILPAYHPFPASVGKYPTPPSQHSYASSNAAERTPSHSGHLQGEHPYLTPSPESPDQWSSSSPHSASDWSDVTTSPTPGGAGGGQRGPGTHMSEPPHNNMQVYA
Chain of Torsin-1A-interacting protein 2 (Homo sapiens) (Q8NFQ8 whole entry, looked up): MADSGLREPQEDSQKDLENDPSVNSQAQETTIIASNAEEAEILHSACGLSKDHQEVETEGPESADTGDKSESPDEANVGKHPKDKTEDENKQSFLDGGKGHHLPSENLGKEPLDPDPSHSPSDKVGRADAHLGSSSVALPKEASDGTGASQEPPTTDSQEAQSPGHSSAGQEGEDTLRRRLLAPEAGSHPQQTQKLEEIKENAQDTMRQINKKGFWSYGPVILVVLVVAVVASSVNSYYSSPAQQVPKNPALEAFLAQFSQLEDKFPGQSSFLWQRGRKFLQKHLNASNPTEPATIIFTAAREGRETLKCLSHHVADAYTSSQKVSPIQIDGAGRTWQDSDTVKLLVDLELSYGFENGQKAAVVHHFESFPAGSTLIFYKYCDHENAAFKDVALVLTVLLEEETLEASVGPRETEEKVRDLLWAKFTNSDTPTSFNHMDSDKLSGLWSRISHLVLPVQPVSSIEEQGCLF

`O=C1[C@H]2C=C(I)[C@H](C[C@@H]2OCCCCO)[C@@]12CO2`: the composite z-score is -0.0695 in assay [1]; 2.01 in assay [2]; 0.209 in assay [3]; -0.484 in [4]; -0.542 in assay [5]; -0.456 in [6]. Further, the composite z-score was 0.576 in assay [7]; -0.174 in assay [9]; 0.162 in [10]; 0.9 in [11]; 0.512 in assay [15]; -0.0534 in assay [17]. The composite z-score in assay [18] was 0.573; in [19], 0.186; in assay [20], -0.165. Besides, the z-score in assay [8] was 0.988 (inactive); in assay [12], -1.04 (inactive); in assay [13], -0.983 (inactive); in assay [14], 0.0593 (inactive); in assay [16], -1.09 (inactive).

Consider `CCCCN1CC=CC23O[C@@H]4/C=C\CCCOC(=O)C4[C@H]2C(=O)N(CCCO)[C@@H]3C1=O` (stereo not given in full), for which the composite z-score in assay [1] is 0.228; in assay [2], -0.7; in assay [3] it was -0.036; in [4], -0.0326; in assay [5], -0.913; in assay [6], 0.817. Further, the composite z-score is 1.46 in assay [7]; -0.629 in assay [9]; -0.318 in assay [10]; 1.27 in [11]; 2.86 in assay [15]; -0.212 in assay [17]. Moreover, the composite z-score in [18] was -0.991; in assay [19], -0.1; in assay [20], -0.324. In addition, the z-score in assay [8] was 0.829 (inactive); in assay [12] it was -1.15 (inactive); in assay [13], -1.04 (inactive); in assay [14], -0.513 (inactive); in [16], 0.0383 (inactive).

In the case of `CC(C)CNC(=O)[C@@]1(Cc2ccccc2I)c2ccccc2C(=O)N(Cc2ccccc2C(F)(F)F)[C@H]1c1ccc(CO)cc1`, the composite z-score was 0.0085 in [1]; 0.0038 in assay [2]; -0.118 in assay [3]; -0.128 in assay [4]; -1.46 in [5]; 0.89 in assay [6]. Also, the composite z-score in assay [7] is -0.13; in assay [9] it was -0.374; in assay [10] it was -0.236; in [11], 1.15; in assay [15], 1.6; in assay [17], -0.101. Also, the results for the composite z-score in assay [18], in assay [19] and in assay [20] were -0.518, -0.771 and -0.201, respectively. The z-score in [8] is 0.49 (inactive); in assay [12] it was -0.618 (inactive); in assay [13], -0.0802 (inactive); in assay [14], -0.403 (inactive); in assay [16], 0.164 (inactive).

Consider `CN(C)CCCCCCNC(=O)[C@@H]1C[C@@H]2C(=O)N3CCC[C@H]3C(=O)N2[C@@H]1c1ccc(O)cc1`, for which the composite z-score in assay [1] came out at 0.675; in [2] it was 1.9; in assay [3], 0.0923; in assay [4] it was 1.18; in assay [5], 0.697; in assay [6], 0.543. Also, the composite z-score was found to be 1.35 in assay [7]; 0.886 in assay [9]; 0.124 in [10]; 1.53 in assay [11]; 2.51 in assay [15]; 0.312 in [17]. In addition, the composite z-score worked out at 1.5 in assay [18], 1.05 in assay [19] and 0.28 in assay [20]. Moreover, the z-score is 1.53 (inactive) in [8]; -3.92 (inactive) in assay [12]; -0.974 (inactive) in assay [13]; -0.982 (inactive) in assay [14]; 0.434 (inactive) in [16].

Consider `O=C(CS)NCCCCCNC(=O)[C@H]1C[C@H]2C(=O)NCC(=O)N2[C@H]1c1cccc(OCCO)c1`, for which the composite z-score in [1] was 0.656; in [2] it was -0.498; in assay [3], -0.0579; in assay [4], -0.461; in assay [5] it was -1.2; in [6], 1.33. The composite z-score in [7] is 0.375; in assay [9] it was -0.793; in assay [10], -0.176; in assay [11], 0.151; in assay [15] it was 0.556; in assay [17], -0.0778. Besides, the composite z-score was 0.262 in [18], -0.154 in assay [19] and -0.0987 in [20]. Besides, the z-score in assay [8] was 3.3 (inactive); in assay [12] it was -0.881 (inactive); in assay [13] it was 0.145 (inactive); in assay [14] it was -0.336 (inactive); in assay [16], 0.663 (inactive).
